In PubChem BioAssay AID1974 (The Scripps Research Institute Molecular Screening Center, 2009):
Hit rate of the full screen: of about 300,000 compounds, about 3,200 (1.1%) were called active. This is one part of a sample in which actives are shown more often than they occur. Values without a mark were called inactive.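 How the source made its calls: active means inhibition above the campaign mean inhibition plus 3 SD (cut at about 35% in these data); inactive means the rest.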

These molecules were tested against Glutathione S-transferase omega-1 (Homo sapiens) (UniProt P78417) (assay: human GSTO1 enzyme inhibition – biochemical, fluorescence polarization, counter-screen for RBBP9 inhibitor project, primary screen (AID 1974;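 further: 0% = GSTO1-1 with DMSO and 100% = wells lacking GSTO1-1 enzyme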)). Settings: recombinant GSTO1, activity-based probe fluorescence polarization; at 5.96 µM; hits give high values.
Glutathione S-transferase omega-1 (Homo sapiens), sequence (P78417 whole entry, looked up): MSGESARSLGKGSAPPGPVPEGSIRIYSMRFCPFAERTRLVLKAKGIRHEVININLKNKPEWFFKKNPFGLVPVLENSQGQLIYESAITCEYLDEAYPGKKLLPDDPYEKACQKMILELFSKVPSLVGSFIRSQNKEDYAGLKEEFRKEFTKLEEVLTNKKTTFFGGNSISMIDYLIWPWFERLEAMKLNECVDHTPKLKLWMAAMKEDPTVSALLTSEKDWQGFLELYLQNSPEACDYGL

With `Oc1c(C=Nc2cccc3nsnc23)ccc2ccccc12` as the molecule, how does the inhibition read?
The inhibition was 64.1% (active).

`Cc1c(CC(=O)N2CCN(C(=O)C3COc4ccccc4O3)CC2)c(=O)oc2c(O)c(O)ccc12` (centres undefined) was tested. Which inhibition did it give?
Its inhibition is 45.1% (active).

With `Nc1ccc2nc3c(=O)[nH]c(=S)[nH]c3nc2c1` as the molecule, how does the inhibition read?
The inhibition was 53.3% (active).

How did the inhibition turn out when `O=C(Cc1ccc(Cl)cc1)NC(=S)Nc1ccccc1O` was run?
The inhibition was -0.02%.

For `O=S(=O)(NCCS(=O)(=O)N1CCN(c2ccccc2)CC1)c1ccc(F)cc1`, which inhibition is on record?
The inhibition was -12.9%.

With `Oc1cccc(/C=N/Nc2ccc(Cl)nn2)c1O` as the molecule, how does the inhibition read?
The inhibition was 73% (active).

For `COc1ccc(C(=O)OCC(=O)c2ccc(Cl)s2)c(OC)c1OC`, which inhibition is on record?
Its inhibition is 2.69%.

For `COc1ccc(-n2ncc3c(SCC(=O)NNC(C)=O)ncnc32)cc1`, which inhibition is on record?
Its inhibition is -13%.

How did the inhibition turn out when `CC(C)CNC(=O)C(=O)Nc1ccc(N(C)C)cc1` was run?
Its inhibition is 4.12%.

For `CC1C(=O)Nc2ccccc2N1C(=O)c1ccc(F)cc1F` (centres undefined), which inhibition is on record?
Its inhibition is 52.8% (active).

With `Cn1c(-c2ccc(F)cc2)cc2onc(-c3ccccc3Cl)c2c1=O` as the molecule, how does the inhibition read?
Its inhibition is 2.68%.

Which inhibition does the source give for `C/C(CCC(=O)OC[C@H]1O[C@H](C#Cc2ccccc2)C=C[C@@H]1Oc1ccc(C)cc1)=N\OC[C@@H](O)[C@H]1O[C@@H]2OC(C)(C)O[C@@H]2[C@H]1O` here?
Its inhibition is 3.31%.

With `CCn1c(SC(C)C(=O)Nc2ccc(N3CCOCC3)cc2)nnc1-c1ccco1` (centres undefined) as the molecule, how does the inhibition read?
The inhibition was -7.32%.

Which inhibition does the source give for `C#CCOCCOCCOCCNc1nc(N2CCN(C(=O)CCCCCCCCCCNC(=O)[C@H]([C@@H](C)CC)n3cc(CCCCN=C(N)N)nn3)CC2)nc(N2CCN(C(=O)CCCCCCCCCCNC(=O)[C@H](CO)n3cc(CCCSC)nn3)CC2)n1` here?
The inhibition was 0.8%.

For `CCc1nnc(NC(=O)CSc2nc3c(c(=O)n2-c2ccccc2OC)SCC3)s1`, which inhibition is on record?
Its inhibition is 35.6% (active).

With `O=c1c2ccccc2ncn1/N=C/c1ccccc1` as the molecule, how does the inhibition read?
The inhibition was -0.07%.

How did the inhibition turn out when `CCCn1c(C)cc(-c2csc(NC(=O)CCc3nc4ccccc4c(=O)[nH]3)n2)c1C` was run?
Its inhibition is -4.01%.

For `COc1ccc(C(=O)Oc2ccc(-c3nnco3)cc2)cc1S(=O)(=O)N1CCOCC1`, which inhibition is on record?
Its inhibition is 8.84%.

Which inhibition does the source give for `COc1ccc(-c2cnc(SCCNC(=O)c3ccc4c(c3)OCO4)[nH]2)cc1` here?
Its inhibition is -3.18%.

With `CCOc1ccc(N2CC(C(=O)N/N=C/c3sccc3C)CC2=O)cc1` (centres undefined) as the molecule, how does the inhibition read?
Its inhibition is 8.53%.

With `C[C@H]1CC[C@]2(O[C@@H](CCO)C[C@@H](O)[C@@H]2O)O1` as the molecule, how does the inhibition read?
Its inhibition is 1.91%.

For `Oc1cc2c(cc1O)CN(C(=S)NCCc1ccc(Cl)cc1)CCC2`, which inhibition is on record?
The inhibition was -0.15%.

`Cc1cccc(C(=O)NCCCN(C)CCCNC(=O)c2cccc(C)c2)c1` was tested. Which inhibition did it give?
The inhibition was -1.1%.

How did the inhibition turn out when `Cc1csc(NC(=O)NC2(C(F)(F)F)Oc3ccccc3O2)n1` was run?
The inhibition was 28.1%.

How did the inhibition turn out when `O=C(c1ccncc1)N1CCN(S(=O)(=O)c2cc(C(F)(F)F)cc(C(F)(F)F)c2)CC1` was run?
Its inhibition is 2.8%.

For `O=C(NCC1CC1)c1onc(CSc2ccccc2)c1C(=O)NCC1CC1`, which inhibition is on record?
The inhibition was 4.37%.

`CCC(c1nnc(SCC(=O)NNC(=O)c2ccccc2)n1Cc1ccccc1)N(C)C` (centres undefined) was tested. Which inhibition did it give?
The inhibition was 1.64%.

Which inhibition does the source give for `COc1ccc(NC(=O)CCC(=O)N2CCN(S(=O)(=O)c3ccc(C)cc3)CC2)c(OC)c1` here?
The inhibition was -6.89%.

How did the inhibition turn out when `CCn1c(SCC(=O)N/N=C/c2ccncc2)nc2ccccc21` was run?
The inhibition was -0.27%.

`O=C(Cc1c(Cl)cccc1Cl)NC1CC1` was tested. Which inhibition did it give?
The inhibition was 3.33%.

`O=C(OCC1OC(Oc2ccc(O)cc2)C(O)C(O)C1O)c1ccccc1` (centres undefined) was tested. Which inhibition did it give?
The inhibition was -6.08%.

With `COc1cccc(NC(=O)CSc2nnc(-c3cccnc3)o2)c1` as the molecule, how does the inhibition read?
The inhibition was -6.7%.

How did the inhibition turn out when `CC1(C)C/C(=N/Nc2ccc([N+](=O)[O-])cc2[N+](=O)[O-])C(C)(C)O1` was run?
Its inhibition is -2.6%.

How did the inhibition turn out when `O=C(CCl)Nc1cccc(CP(=O)(c2ccccc2)c2ccccc2)c1` was run?
Its inhibition is 87.8% (active).

How did the inhibition turn out when `Cc1ccc(-c2nn(-c3ccc(F)cc3)cc2C(=O)NCC(c2cccs2)N2CCOCC2)cc1` (centres undefined) was run?
Its inhibition is -3.34%.

With `COc1ccc(OCCCC(=O)OC(C)C(=O)Nc2ccccc2[N+](=O)[O-])cc1` (centres undefined) as the molecule, how does the inhibition read?
The inhibition was -0.91%.

How did the inhibition turn out when `Brc1ccc(CSc2ccc(-c3ccco3)nn2)cc1` was run?
The inhibition was -3.33%.

Which inhibition does the source give for `O=c1cc(CCl)nc2scc(-c3ccccc3)n12` here?
The inhibition was 85.3% (active).

How did the inhibition turn out when `CC1=C(N2CCN(c3ncccn3)CC2)CCC1=O` was run?
The inhibition was -2.06%.

Which inhibition does the source give for `Cn1c(-c2ccc(C(F)(F)F)cc2)cc2onc(-c3ccccc3)c2c1=O` here?
Its inhibition is 4.73%.

For `O=C(CSC(=S)N1CCOCC1)c1cc(Br)cc(Br)c1O`, which inhibition is on record?
Its inhibition is -51.7%.

`Oc1ccc2ccccc2c1N=Nc1nccs1` was tested. Which inhibition did it give?
Its inhibition is 52% (active).

With `Cc1ccc(CSCC(=O)N(C)CC(=O)Nc2ccc(C)cc2)cc1` as the molecule, how does the inhibition read?
Its inhibition is -11.5%.

How did the inhibition turn out when `CC(C)(C)c1ccc(NC(=O)NCc2ccco2)cc1` was run?
Its inhibition is 3.61%.

`OCC[C@H]1C[C@@H](O)[C@H](O)[C@@]2(OCCc3ccccc32)O1` was tested. Which inhibition did it give?
The inhibition was 7.38%.

For `Cn1c(NC(=O)c2ccccc2)nc2ccccc21`, which inhibition is on record?
Its inhibition is 4.42%.

With `Cc1ccsc1C(=O)N/N=C/c1ccc([N+](=O)[O-])cc1` as the molecule, how does the inhibition read?
Its inhibition is 0.47%.

`O=C(N/N=C/c1c[nH]c2ccccc12)c1ccccc1O` was tested. Which inhibition did it give?
Its inhibition is -1.35%.

Which inhibition does the source give for `O=[N+]([O-])c1ccc(O)c(/C=N/Nc2ccccc2[N+](=O)[O-])c1` here?
Its inhibition is 0.98%.

`Cc1ccc(S(=O)(=O)N2CCCCC2)cc1C(=O)N(C)CC(=O)Nc1cccc(F)c1` was tested. Which inhibition did it give?
Its inhibition is 6.24%.

How did the inhibition turn out when `O=C(Nc1ccc(S(=O)(=O)Nc2nccs2)cc1)c1cc(-c2ccncc2)nc2ccccc12` was run?
The inhibition was 44.3% (active).

`COCC(=O)Nc1c(I)c(C(=O)NCC(O)CO)c(I)c(C(=O)N(C)CC(O)CO)c1I` (centres undefined) was tested. Which inhibition did it give?
Its inhibition is 3.24%.

How did the inhibition turn out when `COc1ccc(COC(=O)NC(C(=O)O)c2ccccc2)cc1` (centres undefined) was run?
Its inhibition is 8.98%.

With `CCOC(=O)N1CCC(NC(=O)COc2cc(=O)n(C)c3ccccc23)CC1` as the molecule, how does the inhibition read?
Its inhibition is -3.88%.

How did the inhibition turn out when `Cc1nn(Cc2ccccc2)c2c1C(c1ccccc1)C(C#N)=C(N)O2` (centres undefined) was run?
The inhibition was 6.98%.

Which inhibition does the source give for `CC(Oc1cccc(Cl)c1)C(=O)Nc1ccc(S(=O)(=O)Nc2ncccn2)cc1` (centres undefined) here?
Its inhibition is -7.06%.

With `CCOc1ccc(/C=C/C(=O)OCC(=O)c2ccccc2OC)cc1OC` as the molecule, how does the inhibition read?
Its inhibition is -2.58%.

For `Cc1ccc(NC(=O)C2CC(=O)N(c3ccc4c(c3)OCCO4)C2)cc1S(=O)(=O)N1CCCCCC1` (centres undefined), which inhibition is on record?
The inhibition was 0.87%.

Which inhibition does the source give for `O=C(CCl)NNc1cccc(Cl)n1` here?
The inhibition was 50.5% (active).

For `Nc1c(-c2ccccc2)nnn1Cc1ccccc1`, which inhibition is on record?
The inhibition was 16.3%.

`N#CC1(NC(=O)COC(=O)CSc2ccc(F)cc2)CCCCC1` was tested. Which inhibition did it give?
Its inhibition is 6.75%.

How did the inhibition turn out when `Cc1cccc(C)c1NC(=O)CNC(=O)c1c(C)nn(-c2ccccc2)c1C` was run?
Its inhibition is -1.44%.

With `Cc1cccc(C)c1NC(=O)CSc1ccc([N+](=O)[O-])cn1` as the molecule, how does the inhibition read?
Its inhibition is 5.11%.

How did the inhibition turn out when `CCCCCCSc1ccc([C@@H]2[C@@H]3C(=O)N(CC)C(=O)[C@@H]3[C@]3(C(=O)OC)CCCCN23)cc1OC` was run?
Its inhibition is -5.28%.

`CCCCN(CCCC)CCC(O)c1cc2c(Cl)cc(Cl)cc2c2cc(C(F)(F)F)ccc12` (centres undefined) was tested. Which inhibition did it give?
The inhibition was 7.04%.

For `O=C(NCc1ccccc1Cl)C(=O)NCC1CCCN1S(=O)(=O)c1cccs1` (centres undefined), which inhibition is on record?
The inhibition was 4.65%.

`Cc1cc(Cl)c(S(=O)(=O)N(C)C)cc1OCC(N)=O` was tested. Which inhibition did it give?
The inhibition was -3.27%.

For `COc1ccc(C(CNC(=O)c2ccc(NS(=O)(=O)c3ccc(F)c(C)c3)cc2)N(C)C)cc1` (centres undefined), which inhibition is on record?
Its inhibition is -9.5%.

How did the inhibition turn out when `CCC1(c2ccccc2)NC(=O)N(CC(=O)Nc2ccccc2C(=O)NC2CCCC2)C1=O` (centres undefined) was run?
The inhibition was 8.02%.

For `O=C(c1[nH]ncc1-c1ccc(Cl)cc1)C1CO1` (centres undefined), which inhibition is on record?
The inhibition was 69.7% (active).

For `COc1ccc(C(C(=O)NC2CCCCC2)N(C(=O)CCl)c2ccccc2Cl)cc1` (centres undefined), which inhibition is on record?
Its inhibition is 38.1% (active).

With `Cc1cc(C)cc(NC(=O)COc2coc(CN3CCN(c4ccccc4)CC3)cc2=O)c1` as the molecule, how does the inhibition read?
Its inhibition is -4.3%.

`Cn1c(-c2ccco2)nc2cc3ccccc3cc21` was tested. Which inhibition did it give?
Its inhibition is 1.91%.

With `CCc1noc(C)c1C(=O)N1CCCSC1=Nc1ccccc1OC` as the molecule, how does the inhibition read?
Its inhibition is -0.08%.

How did the inhibition turn out when `Clc1ccccc1CSc1nnc(-c2ccco2)c(-c2ccco2)n1` was run?
Its inhibition is 53% (active).

With `COc1ccc(NS(=O)(=O)c2ccc(O)c(C(=O)OCC(=O)NC3CCCCC3)c2)cc1` as the molecule, how does the inhibition read?
The inhibition was -9.76%.

How did the inhibition turn out when `CC(=O)C12CC(C)=C(C)CC1CC1C3CCC4=CC(=O)CCC4(C)C3CCC12C` (centres undefined) was run?
Its inhibition is 0%.

How did the inhibition turn out when `CC(C)CC[n+]1ccn(C2=C([O-])c3ccccc3C(=O)/C2=N\S(=O)(=O)c2ccccc2)c1` was run?
The inhibition was 70.8% (active).

With `Cc1ccc2nc(NC(=O)C3CSC4(C)CCC(=O)N34)sc2c1` (centres undefined) as the molecule, how does the inhibition read?
The inhibition was 1.93%.

Which inhibition does the source give for `Oc1ccc(N=Cc2sc3ccccc3c2Cl)cc1` here?
Its inhibition is 87.7% (active).

How did the inhibition turn out when `CCOCCn1[nH]c2ccccc2c1=O` was run?
The inhibition was 1.49%.

With `CCOC(=O)c1cc(Sc2ccccc2N)cc(C(=O)OCC)n1` as the molecule, how does the inhibition read?
Its inhibition is 8.34%.

For `O=C(NCCCN1CCCC1=O)c1ccc(S(=O)(=O)Nc2ccccc2)cc1`, which inhibition is on record?
Its inhibition is 0.39%.

Which inhibition does the source give for `Cc1nn(-c2ccccc2)c(C)c1NC(=O)COc1ccc(Cl)cc1Cl` here?
Its inhibition is 8.17%.

`COc1ccc2c(c1)SC(C)CC2=O` (centres undefined) was tested. Which inhibition did it give?
Its inhibition is -1.85%.

For `CC(=O)c1c(-c2ccccc2)c2ccccc2[nH]c1=O`, which inhibition is on record?
The inhibition was -2.94%.

With `COc1ccc(S(=O)(=O)/N=C2\C=C(NS(=O)(=O)c3ccccc3)C(=O)c3ccccc32)cc1` as the molecule, how does the inhibition read?
Its inhibition is 58.3% (active).

How did the inhibition turn out when `CC(C)(C)c1cc(C(=O)N/N=C/c2ccc([N+](=O)[O-])s2)n[nH]1` was run?
The inhibition was 37% (active).

How did the inhibition turn out when `O=C(CCCn1c(SCC(=O)c2ccccc2)nc2ccccc2c1=O)NCC1CCCO1` (centres undefined) was run?
Its inhibition is -0.93%.
